POLH inh: DNA polymerase eta (human) inhibition; Potency, µM (titrated, usually from 114 µM), most hits filed as inhibitors; Q9Y253; AID 588591; actives 1.2% (n = 390,000); recombinant Pol eta, fluorescent DNA replication assay
Target sequence (Q9Y253 whole entry, looked up): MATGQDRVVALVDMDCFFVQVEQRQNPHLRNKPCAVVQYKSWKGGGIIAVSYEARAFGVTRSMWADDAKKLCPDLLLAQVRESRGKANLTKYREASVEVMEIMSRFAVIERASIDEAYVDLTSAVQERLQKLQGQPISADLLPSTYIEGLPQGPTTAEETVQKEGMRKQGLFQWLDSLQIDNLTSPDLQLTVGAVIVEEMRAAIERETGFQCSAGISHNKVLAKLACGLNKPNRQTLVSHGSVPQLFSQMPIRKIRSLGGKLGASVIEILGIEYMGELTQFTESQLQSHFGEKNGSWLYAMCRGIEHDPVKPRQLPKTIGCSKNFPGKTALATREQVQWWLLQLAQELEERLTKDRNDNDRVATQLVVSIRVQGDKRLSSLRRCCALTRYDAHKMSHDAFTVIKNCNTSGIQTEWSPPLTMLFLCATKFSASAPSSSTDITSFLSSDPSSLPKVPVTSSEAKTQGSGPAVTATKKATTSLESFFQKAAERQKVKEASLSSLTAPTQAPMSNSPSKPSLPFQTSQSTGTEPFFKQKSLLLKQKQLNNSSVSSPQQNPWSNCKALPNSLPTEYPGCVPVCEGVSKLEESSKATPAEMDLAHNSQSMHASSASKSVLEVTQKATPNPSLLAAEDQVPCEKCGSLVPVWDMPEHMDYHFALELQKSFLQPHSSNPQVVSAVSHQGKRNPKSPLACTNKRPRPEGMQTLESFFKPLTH
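Pol eta (10 nM) was preincubated with compounds for 15 min at room temperature, after which fluorescent replication substrate (50 nM final) was added to start the reaction. Fluorescence was read kinetically at 0 and 10 min.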
Pol iota inh: DNA polymerase iota (human) inhibition; Q9UNA4; Pol iota fluorescent replication assay, 10 min; Potency, µM (highest dose often 115 µM), actives largely listed as inhibitors; actives 1% (n = 390,000)
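Fluorescent replication assay read twice, at 0 min and 10 min after adding 50 nM (final) substrate. Enzyme (10 nM) and compounds were first incubated 15 min at room temperature; enzyme-free buffer wells were negative controls.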
POLK inh: blocks human DNA polymerase kappa activity. Q9UBT6. purified Pol kappa, fluorescent DNA synthesis assay, 10 min. Potency, µM (titrated, usually from 107 µM), hits mostly inhibitors. actives 0.53% (n = 400,000)
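Activity was followed as the change in fluorescence between reads at 0 and 10 min after starting the reaction with 50 nM substrate. Beforehand, 10 nM polymerase had been preincubated with compound for 15 min at room temperature.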
PGK inhibitor: T. brucei PGK inhibition; P07378; PGK/GAPDH coupled, Kinase-Glo luminescence, 60 min; Potency, µM (series often up to 57.5 µM), usual class: inhibitors; actives 0.043% (n = 380,000); also: nearly all actives have a fitted effect of over 60% in size
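Recombinant glycosomal PGK reaction used 1,3-bisphosphoglycerate generated in-well by GAPDH (100nM final) in 100mM TEA pH 7.6, 5mM MgCl2, 0.01% Tween-20. After 60 minutes at room temperature, ATP was read by Kinase-Glo Plus luminescence end-point.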
FEN1 inhibitor: inhibitors of human flap endonuclease 1. P39748. Recombinant FEN1 flap cleavage, fluorescence, 15 min. Potency, µM (top dose mostly 114 µM), hits mostly inhibitors. actives 0.35% (n = 390,000). AID 588795; also: nearly all actives have a fitted effect of over 65% in size
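Quantitative HTS format: each compound was titrated, incubated with 10 nM nuclease for 15 min at room temperature, then challenged with flap substrate at 50 nM final. Signal change over 15 min gave concentration–effect curves.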
Pol beta inh: inhibitors of human DNA polymerase beta | P06746 | Pol beta primer extension/strand displacement, fluorescence kinetic | Potency, µM (top dose mostly 114 µM), most hits filed as inhibitors | actives 1.3% (n = 340,000)
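Pol beta (10 nM) and compounds were preincubated 15 min at room temperature, then 50 nM substrate (final) started primer extension/strand displacement. Reads were taken at 0 and 10 min; concentration-response data were fitted to a four-parameter Hill equation.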
Numbers stand for hits; i = inactive; ? = inconclusive; nt = no result shown. Compounds with a hit are over-represented: about 2.4% of the library has one in this group of screens. Calls follow the shape of the dose curve; as a rule, active = well fitted curve in the direction sought with a large enough effect; inconclusive = small, poorly fitted or top-dose-only effect, or another doubt; inactive = no such curve, though single readings can be large; an effect the other way counts as inactive or inconclusive.

SMILES	POLH inh	Pol iota inh	POLK inh	PGK inhibitor	FEN1 inhibitor	Pol beta inh
NC(=O)c1ccc(NC(=O)C2CCN(S(=O)(=O)Cc3ccccc3)CC2)cc1	i	i	i	i	i	i
CC(=O)Oc1cccc(N2C(=O)c3cccc4c([N+](=O)[O-])ccc(c34)C2=O)c1	i	i	i	i	i	i
CC(=O)Oc1ccc2nonc2c1OC(C)=O	nt	3.5µM	3.2µM	nt	10µM	nt
CN(C)c1ccc(C(=O)c2ccc(O)cc2O)cc1	i	i	i	i	i	i
Cc1cc(C)n2nc(C(=O)OCC(=O)c3cc(C)n(CC4CCCO4)c3C)nc2n1 (stereo unspecified)	i	i	i	i	i	i
S=c1[nH]nc(-c2ccco2)n1-c1ccccc1Cl	i	i	i	i	i	?
COc1ccc(CNC(=O)c2nc(Cn3nc(C)c(Br)c3C)no2)cc1OC	i	i	i	i	i	i
CC1=CC(=O)C2=C(C)CC[C@H]3[C@H](C)C(=O)O[C@@H]3C12 (stereo partly specified)	nt	nt	i	nt	nt	nt
Cc1ccc(S(=O)(=O)N2CCCC2C(=O)OCc2ccccc2)cc1 (stereo unspecified)	i	i	i	i	i	i
Cn1c(=O)c2[nH]c(SCCN3CCCCC3)nc2n(C)c1=S	i	?	i	i	i	nt
COc1ccc(C(=O)N/N=C/c2ccc(OC)c(CN3CCCc4ccccc43)c2)cc1	i	i	i	i	i	20µM
COC(=O)c1ccc(C(c2c(C)[nH][nH]c2=O)c2c(C)[nH][nH]c2=O)cc1	i	i	i	nt	i	i
Cc1ccc(/C=C2\SC(N3CCN(C(c4ccccc4)c4ccccc4)CC3)=NC2=O)o1	i	i	i	i	i	39.8µM
C=C(C)COc1ccc2oc(C)c(C(=O)OCCOC)c2c1	i	89µM	i	i	i	i
COC1=C(Nc2ccccc2)C(=O)c2ccccc2C1=O	i	18µM	i	i	i	?
Cc1nc2cc(NC(=O)NCCC3=CCCCC3)ccc2o1	i	89µM	i	nt	i	i
CN(C)C(CN=C1NS(=O)(=O)c2ccccc21)c1ccco1 (stereo unspecified)	i	79µM	i	i	i	?
CCCC(=O)OCCNc1cc(SCc2ccco2)c2nonc2c1[N+](=O)[O-]	11µM	2.5µM	35µM	i	i	11µM
O=C(Nc1ccc2c(c1)nc1n2CCOC1)c1ccco1	i	i	i	i	i	i
C[N+]1(CC(=O)c2c3ccccc3cc3ccccc23)CCOCC1	nt	i	i	nt	i	nt
N#C/C(=C/c1ccc(OC(=O)c2ccc(Br)s2)cc1)c1nc2ccccc2[nH]1	i	i	i	i	i	nt
CCOC(=O)c1c2c3c(c(Cl)ccc3[nH]c1=O)C(=O)c1ccccc1-2	79.4µM	?	?	i	i	?
Cc1ccc(F)c(C2C3C=CCC(C)C3C(=O)N2Cc2ccccc2)c1 (stereo unspecified)	nt	i	i	nt	i	nt
O=C(O)c1cccc(S(=O)(=O)Nc2cc(Cl)ccc2Cl)c1	i	i	i	i	i	i
N#Cc1c(-c2ccccc2)cc(-c2ccccc2)nc1SCC(=O)NCC(=O)O	i	i	i	i	i	50µM
SMILES	POLH inh	Pol iota inh	POLK inh	PGK inhibitor	FEN1 inhibitor	Pol beta inh
CCOc1cc(/C=C2/C(=O)N(c3ccccc3)N=C2C)ccc1OC(=O)c1ccco1	i	1µM	i	i	i	i
COc1ccc(N2CC(NC(=O)C(=O)c3c[nH]c4ccccc34)CC2=O)cc1 (stereo unspecified)	i	i	i	i	i	i
CC(C)c1ccc(C2c3c(-c4ccccc4O)n[nH]c3C(=O)N2CCc2ccccc2)cc1 (stereo unspecified)	i	i	i	i	i	i
CC(=O)c1c(C)oc2c(Br)cc(NS(=O)(=O)c3ccc(Br)cc3)cc12	i	79µM	i	i	i	?
COc1ccc(-c2csc(NC(=O)CSc3nc(C)nc4sc(C(=O)O)c(C)c34)n2)cc1	22µM	?	32µM	?	?	7.1µM
Cc1ccc2nc(NC(=O)CSc3nccn3-c3ccc(Cl)cc3)sc2c1	i	?	i	i	i	25.1µM
Cc1ccc2[nH]c(O)c(N=NC(=O)c3ccc(NS(=O)(=O)c4cccs4)cc3)c2c1	22.4µM	?	i	i	?	i
Cc1ccc(Nc2nnc(SC/C(O)=C(\C#N)c3nc4ccccc4[nH]3)s2)c(C)c1	31.6µM	?	i	i	i	i
CN(C)CCN(Cc1ccco1)C(=O)c1cc2c(s1)-c1ccccc1OC2	i	i	i	i	i	i
COc1ccccc1CNC(=O)C(C)Sc1ccsc1[N+](=O)[O-] (stereo unspecified)	40µM	?	i	i	i	i
O=C(Nc1cccc(NC(=O)c2ccc(Br)o2)n1)c1ccc(Br)o1	?	14.1µM	i	i	i	i
O=[N+]([O-])C(=C1Nc2ccccc2N1)C(Cl)=C(Cl)Cl	i	50µM	i	i	i	i
CC(=O)Nc1nonc1NC(C)=O	i	i	i	i	i	i
Cc1ccc(-n2nc3c(N4CCC(C(=O)NCCC(C)C)CC4)nnc(C)c3c2C)cc1	i	i	i	i	i	i
O=c1cc[nH]c2c1ccc1c(=O)cc[nH]c12	28µM	?	?	i	?	i
COC1=C(OC)C(=O)c2ccccc2C1=O	?	22µM	i	nt	?	28µM
Cc1c(NC(=O)Cc2cccs2)cccc1[N+](=O)[O-]	?	i	i	i	i	35µM
CC(=O)c1cccc(NC(=O)CN2C(=O)c3ccccc3C2=O)c1	i	i	i	i	i	i
Cc1csc2nc(-c3cccc(NC(=O)c4cccc(F)c4)c3)cn12	i	i	i	i	i	i
Cc1cc(=O)oc2cc(Oc3ccc([N+](=O)[O-])cc3[N+](=O)[O-])ccc12	?	79.4µM	i	i	i	i
Cc1ccc(C)c(N2C(=O)N(C)c3ccccc3S2(=O)=O)c1	i	i	i	i	i	i
CC1CCN(c2ccc(C(=O)O)cc2N)CC1	17.8µM	?	i	i	i	?
COC(=O)c1cccc(-c2ccc(C(c3c(C)[nH][nH]c3=O)c3c(C)[nH][nH]c3=O)o2)c1	i	7.1µM	i	i	i	?
O=C1c2ccccc2C(=O)c2c(NCCCN(CCO)CCO)cccc21	?	?	i	i	20µM	45µM
O=c1c2sc3ccccc3c2n(Cc2cccc(C(F)(F)F)c2)c(=O)n1Cc1ccc(F)cc1	i	i	i	i	i	i
